Assay outcomes from PubChem BioAssay.
S1P3 antagonist: S1P3 (human) receptor antagonism; Q99500; CHO S1P3 NFAT-BLA reporter, FRET fluorescence, antagonist mode; inhibition, % at 4.98 µM; hit rate 0.27% among 170,000;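 active means inhibition above the plate cutoff, the mean inhibition of test wells on that plate plus 3 SD, cut at about 28% in these data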;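 further: cells challenged with S1P at its EC80 of 0.8 µM; blue over green emission ratio from cleaved BLA substrate after 4 h stimulation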
GALR2 antag: antagonists of human galanin receptor 2 (GALR2); hit rate 0.39% among 140,000; O43603; GALR2-expressing cells, antagonist mode; AID 828; inhibition, % at 4 µM; in the data active means inhibition above about 27%;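 further: cells stimulated with galanin 1-16 at roughly its EC80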
S1P4 antagonist: human S1P4 receptor antagonism. O95977. S1P4-expressing cells, antagonist mode, reporter read-out. inhibition, % at 4.98 µM. hit rate 0.26% among 220,000. AID 1510; in the data active means inhibition above about 29%
GALR2 ag: agonists of human galanin receptor 2 (GALR2) | GALR2-expressing cells, agonist activation read-out | O43603 | activation, % (test concentration not listed) | hit rate 0.48% among 140,000; in the data active means activation above about 5%, passing the limit was not always enough
S1P4 ag: activates the human S1P4 receptor; S1P4-expressing cell line, agonist reporter assay; hit rate 0.35% among 220,000; O95977; activation, % at 4.98 µM; in the data active means activation above about 11%
S1P4 antag conf: human S1P4 antagonism, confirmation; S1P4-expressing cell line, antagonist mode, reporter read-out; hit rate 71% among 520; AID 1524; inhibition, % at 4.98 µM; shares compounds with S1P4 antagonist; in the data active means inhibition above about 30%
S1P1 antag: human S1P1 antagonism as S1P4 antagonist counter-screen; shares compounds with S1P4 antagonist; cell-based S1P1 antagonist counterscreen, inhibition; inhibition, % at 4.98 µM; hit rate 37% among 520; in the data active means inhibition above about 40%;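 further: receptor stimulated with S1P near its EC80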
Target sequence (P21453 whole entry, looked up): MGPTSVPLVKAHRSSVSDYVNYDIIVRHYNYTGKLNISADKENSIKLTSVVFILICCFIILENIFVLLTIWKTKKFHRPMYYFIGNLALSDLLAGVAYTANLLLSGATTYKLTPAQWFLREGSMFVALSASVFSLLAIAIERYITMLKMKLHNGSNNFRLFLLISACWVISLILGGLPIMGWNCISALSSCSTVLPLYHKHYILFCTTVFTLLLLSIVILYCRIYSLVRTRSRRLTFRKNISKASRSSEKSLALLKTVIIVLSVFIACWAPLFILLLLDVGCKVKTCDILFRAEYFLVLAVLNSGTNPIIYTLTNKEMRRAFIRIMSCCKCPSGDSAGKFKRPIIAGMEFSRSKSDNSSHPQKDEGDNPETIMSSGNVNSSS
Numbers stand for hits; – = inactive; · = no result given. An excerpt weighted towards active compounds, which were near 1.3% of everything screened.

SMILES | S1P3 antagonist | GALR2 antag | S1P4 antagonist | GALR2 ag | S1P4 ag | S1P4 antag conf | S1P1 antag
Cc1cc(C(=O)Cn2ncc(Cl)c(Cl)c2=O)c(C)n1CC(F)(F)F | – | – | 90 | – | – | 105 | 65
CCCCCOCC1CC(C/C(C)=N/NC(N)=S)C(=O)O1 (stereo not drawn) | – | – | – | – | – | · | ·
Cc1c(NC(=O)c2cc(-n3cnnc3)ccc2Cl)cccc1-c1nc2ccccc2s1 | · | – | – | – | – | · | ·
CCC(Sc1nncn1C)C(=O)Nc1nnc(-c2ccccc2Cl)s1 (stereo not drawn) | – | – | 33 | – | – | – | –
O=C(C=C=Nc1ccccc1)C(=O)N=C=Cc1ccccc1 | – | · | 41.6 | · | – | 106.4 | –
NC(=O)Nc1n[nH]c(-c2ccccc2)n1 | – | · | – | · | – | · | ·
Cc1ccc(NC(=O)C2=C(c3ccccc3)S(=O)(=O)CCS2(=O)=O)cc1 | – | · | 45.2 | · | – | 108.3 | –
Cc1ccc(NN2C(=O)C=C(c3ccc(Cl)cc3)C2=O)cc1 | · | – | 31 | – | – | 92 | –
N#CCCN1CCN(Cc2cc(-c3ccccc3)ccc2O)CC1 | – | – | 39 | – | – | – | –
O=C(COC(=O)c1ccccc1O)Nc1ccc(S(=O)(=O)N2CCCCC2)cc1 | – | · | – | · | – | · | ·
Cc1ccc(C)c(N2CCN(C(=O)c3cccn4c(=O)c5sccc5nc34)CC2)c1 | – | · | – | · | – | · | ·
O=C(c1ccc(F)cc1)C(CCCCCC(CN1CCOCC1)C(=O)c1ccc(F)cc1)CN1CCOCC1 (stereo not drawn) | · | – | – | – | – | · | ·
CC(C)(C)c1cc(C(=O)NN)n(Cc2ccc(F)cc2)n1 | – | · | – | · | – | · | ·
O=C(CSCCO)Nc1cccc(C(F)(F)F)c1 | – | – | 36 | – | – | – | –
CCC(=O)N1CCN(c2ccc(NC(=O)c3ccc([N+](=O)[O-])o3)cc2)CC1 | – | · | 78 | · | – | 85 | 74
CC(Oc1ccccc1)C(=O)OCC(=O)NC(=O)NCc1ccco1 (stereo not drawn) | · | – | – | – | – | · | ·
COc1ccc(OC)c2c1C(=O)C(Cl)=C(Cl)C2=O | 31.2 | · | 55.6 | · | – | 107.2 | 73.8
Cc1ccc(-c2noc(C3CCCN(C(=O)C4CCCCC4)C3)n2)o1 (stereo not drawn) | · | – | – | – | – | · | ·
CCC(=O)OCCNc1cc(Sc2nc3ccccc3[nH]2)c2nonc2c1[N+](=O)[O-] | – | – | 36.0 | – | – | 110.5 | –
Cc1cc2oc(C(=O)Nc3c(C)n(C)n(-c4ccccc4)c3=O)c(C)c2cc1C | – | – | 30.2 | – | – | 61.1 | 47.7
Cc1cccc(N=C2NC(=O)/C(=C/c3cccn3C)S2)c1C | – | · | 36 | · | – | – | –
O=C(CCn1cnc2ccccc21)N/N=C/C=C/c1ccccc1 | – | · | 30 | · | – | – | –
COc1ccc(C(=O)C(CN2CCOCC2)c2ccccc2)cc1F (stereo not drawn) | – | 33 | 33 | – | – | 46 | –
O=C1CSC(c2ccccc2Br)N1c1ccc(Cl)cn1 (stereo not drawn) | – | · | – | · | – | · | ·
Nn1cnnc1SCC(=O)N(C1CCCCC1)C1CCCCC1 | – | · | – | · | – | · | ·
SMILES | S1P3 antagonist | GALR2 antag | S1P4 antagonist | GALR2 ag | S1P4 ag | S1P4 antag conf | S1P1 antag
Cc1nn(Cc2ccccc2)c(Cl)c1C(=O)OCC(=O)NC(=O)NC12CC3CC(CC(C3)C1)C2 | – | – | – | – | – | · | ·
O=S(=O)(c1ccc(Br)c2nsnc12)N1CCOCC1 | – | – | 79 | – | – | 39 | –
O=C(c1cc(COc2ccc3ncccc3c2)on1)N1CCC(O)CC1 | – | · | – | · | – | · | ·
O=C(Nc1nc2cc3c(cc2s1)OCO3)c1ccco1 | – | · | – | · | – | · | ·
COc1ccc(N2C(S)=C(C#N)C(=O)NC2c2ccc(OC)c(OC)c2)cc1 (stereo not drawn) | – | · | – | · | – | · | ·
CCOC(=O)N1CCC(=NNC(=O)Cn2ccc(C(F)(F)F)n2)CC1 | – | · | – | · | – | · | ·
COc1cc(/C=N/NC(=O)Nc2cccc3nsnc23)cc(OC)c1OC | · | – | – | – | – | · | ·
CN1c2ccccc2Oc2nnc(Cl)cc21 | – | · | – | · | – | · | ·
Cc1c(/C=N/Nc2nc3ccccc3[nH]2)c2ccccc2n1C | – | · | 32 | · | – | 108 | 52
O=C1/C(=C/Nc2ccc3c(c2)OCO3)CCc2ccccc21 | – | – | 31 | – | – | – | 74
O=[N+]([O-])c1cnc(Sc2ccncn2)s1 | – | · | 35.0 | · | – | 115.5 | 111.6
CCOCCCNC(=O)C(c1ccccc1)N(Cc1cccs1)C(=O)CNC(C)=O (stereo not drawn) | – | – | – | – | – | · | ·
